According to the supplement of paper PMC6555819:

tested on: VDR:RXRa (NR concentration 270 nM, RXRa partner concentration 90 nM); assay: PBM binding z-score (relative to random genomic background probes); higher = stronger binding; sequences stand for … in GC…GCGATTGACAGCGTAGAATGAAGG
Procedure: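 Protein-binding microarray (Agilent 4x180K custom design, double-stranded 60-nt probes: 5' GC cap, 34-nt variable region, 24-nt constant primer region; full probe sequence given). Purified or IVT nuclear receptor:RXRα heterodimers (3:1 NR:RXRα, mostly 270:90 nM) or homodimers were incubated for 1 h in PBS with 2% milk and no ligand, then detected with Alexa488 antibodies. Fluorescence from o1-orientation probes (~5 replicates averaged) was converted to z-scores against 500 random hg19 background probes. Variable regions are seed direct-repeat (DR0–DR5) sites, all their single-nucleotide variants and half-site ablations.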

Going from CCTTACGGGTCACTTCAGGTTATAGCATCGGAGT to TCTAGCATGCCAGAGGGTCACTCAAGAGGTACGG, the PBM binding z-score falls from 4.22 to 1.46.

Compared with AGAACGAGGGCACGCTGAGTTGAAAGCAGAGTAG, TAGCCTAGGTCAGATCGAGCCAGTATACGCTATA is lower in PBM binding z-score: 2.29 for the first, 0.0723 for the second.

Compared with AATACCGGGTCATCGTAGGCCAGAGTACGCACAG, CCGACTGGGGCAGAAAGGGTACCATACCATCCGG is lower in PBM binding z-score: 4.42 for the first, -0.384 for the second.

Compared with ATACTAAGGTGATCGTGAGGTCGTTGATACTAAC, ATCTCTAGGTAACAAGTTCAGTAAAAGAGAGGAC is lower in PBM binding z-score: 3.72 for the first, 1.96 for the second.

First: CGAACTAGGTCACAACAGGACAGTGAAGGATGAT
Second: TCGAGTCGGTTACCAATGGGGCATTCAGCTTTCT
The PBM binding z-score of the first is higher: 2.16 for the first, -0.384 for the second.

Compared with CAAACTAGGTTACGAAAGGTCAAAGTCGAATGAC, ATCTCTAGGTAATACTCAGTTCAGTGAAGAACGC is lower in PBM binding z-score: 5.53 for the first, 1.55 for the second.

Compared with CGAACTAGGTCAAGGACAGTGCATCTCCGCACGC, CGAACGAGGGCACGAGTTGATAGCAAATGCCGAT is lower in PBM binding z-score: 2.39 for the first, 1.97 for the second.

First: CCGACTGGGCCATCAGGTCATTGATATCAACGTT
Second: ATATGTAGGTTAGCTGGGGTCATCCAGACTAGGC
The PBM binding z-score of the first is lower: 1.63 for the first, 6.18 for the second.

Compared with CAAACTAGGTCACGAAAGGTGAAAGTCGAATGAC, AGAATGAGGTTTTTAAGATCAGGGAATTGCGGTC is lower in PBM binding z-score: 4.19 for the first, -0.0674 for the second.

First: AGTACGAGGGCAATGAGTTGATAGCACGGGTGGC
Second: AGTATTAGTTGAGACGAGGGCAACCGATAGGTTG
The PBM binding z-score of the first is higher: 5.08 for the first, 0.873 for the second.

First: TCTATTAGTTGATTAGGGCAACAGAAACAGCGGA
Second: CAACCAAGGTGAACAAGGTCGTTGATTACTATTC
The PBM binding z-score of the first is lower: 0.574 for the first, 5.89 for the second.

Going from CGTCCAAGGTCAGAGAGCTCAGTGAATGCCGAGT to GATACAGGGTCAAGGCCATAGTACGCGTATTGAT, the PBM binding z-score rises from 2.76 to 4.21.

Going from CTACCAAGGTGAACAAGGCCGTTGATTACTATTC to AGAATGAGGTTATTAAGATCTGGGAATTGCGGTC, the PBM binding z-score falls from 3.58 to 1.33.

First: ATCTGTAGGTAAGACTCAGTTCAGTGAAGAACGC
Second: TCTATTAGTTGATTAGGGCAACCAAAACAGCGGA
The PBM binding z-score of the first is higher: 0.82 for the first, 0.701 for the second.

Going from TCGTATAGGTAAACAGGTGAAAGTCCGTAAGTTA to ACTATTAGTGGAGACGAGGGCAACCGATAGGTTG, the PBM binding z-score falls from 0.883 to 0.101.

Compared with TAGCCTAGGTCATGCGGGCCGGTATAGTGTCGGC, TCTTGTAGATCAACATGAGGTTAAGAAAGATCGA is lower in PBM binding z-score: 2.22 for the first, 1.1 for the second.

Going from GATACAGGGTCAGCTAGAGGCGAGAGTATGGAAA to TCTGGGAGGACACGAAGGTCAGAGCTTTCCAGAG, the PBM binding z-score falls from 2.6 to 2.18.

Compared with TAGCCTAGGTCATTCAGGGGCCAGTATCGAAAGC, TCGAGTAGGTTACCAAAGGGGCATTCAGCTTTCT is lower in PBM binding z-score: 2.97 for the first, 0.89 for the second.

Compared with TATACAGGGACAAAGGCCAGAGTACGAATGTCGA, ATCTCTAGGTTACAAGTTCAGTGAAAGAGAGGAC is higher in PBM binding z-score: 0.123 for the first, 2.7 for the second.

Compared with GATACAGGGTCACCTAGAGGCCAGAGTATGGAAA, TCAGACAGGTGCAGGTAACTCAGGTACGCAGTCG is lower in PBM binding z-score: 4.76 for the first, 0.362 for the second.
